According to PubChem BioAssay AID504942 (Broad Institute, 2011):
Entries with a potency or affinity are not part of this list. Activity calls are given as the source filed them. The rule behind the calls is not given here.

Experiment: HeLa cell cytotoxicity, dose response, cytotoxicity control, 48 h, plate reader, cherry-picks (AID 504942)
Details: series mostly up to 38 µM

| SMILES | outcome |
| --- | --- |
| COC(=O)c1ccc(NC(=S)N2CCCC2)cc1 | inactive |
| Nc1ccc(OCc2ccccc2)cc1[N+](=O)[O-] | inactive |
| C#CCSc1ncc(-c2ccccc2)cn1 | inactive |
| N#Cc1cc([N+](=O)[O-])ccc1N1CCCC1 | inactive |
| O=[N+]([O-])c1ccc(N2CCCCC2)cc1 | inactive |
| Clc1ccc2scc(CN3CCCCC3)c2c1 | inactive |
| Cn1cccc1C(C#N)c1cccc(F)c1C#N (centres undefined) | inactive |
| CCOC(=O)CCCn1ncn2c(cc3occc32)c1=O | inactive |
| OC(c1cccc(Cl)c1)c1nccc2ccccc12 (centres undefined) | inactive |
| CC(C)N=C(NC#N)SCc1ccccc1F | inactive |
| Cc1ccc(S(=O)(=O)NCCC(C)C)cc1[N+](=O)[O-] | inactive |
| Clc1ccc2scc(CN3CCCC3)c2c1 | inactive |
| CCOC(=O)N1CCN(c2ccc(Cl)cc2)CC1 | inactive |
| CCOc1ccc(CNC2CCCc3ccccc32)cc1 (centres undefined) | inactive |
| O=[N+]([O-])c1ccc(N2CCCCC2)nc1 | inactive |
| O=C1C=C(c2cccc(Cl)c2)C[C@@H](c2ccc(F)cc2)C1 | inactive |
| N#CC(c1ccc(Cl)nn1)c1ccc(Cl)cc1Cl (centres undefined) | inactive |
| COc1ccc(CNCc2cccc(Cl)c2)cc1 | inactive |
| COc1ccc(/C=C/C(=O)c2ccoc2)cc1 | inactive |
| CCOC1=CC(=O)OC(c2ccccc2)C1 (centres undefined) | inactive |
| O=C1C=C(c2cc(F)ccc2F)C[C@@H](c2ccc(F)cc2)C1 | inactive |
| Cc1cc(C)nc(N(C#N)Cc2ccccc2)n1 | inactive |
| Cc1cccc(C(C#N)c2ccc(Cl)nn2)c1 (centres undefined) | inactive |
| Cc1ccc(C)c(S(=O)(=O)NC2CCSC2=O)c1 (centres undefined) | inactive |
